Measurements reported in PubChem BioAssay AID1508600 (Functional Genomics Laboratory (NCATS/FGL), 2020).
About 3,700 (7%) of roughly 53,000 sequences were called active.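 The calls were made as follows: active = gene knockdowns whose robust z-score for IL-1 alpha signal is at least 2 or at most -2, so actives lie on both sides; inactive = the rest.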 Shown is part of a subset that was picked to be rich in actives.

Assay: Components of the Cytosolic LPS Sensing Pathway: Gene Identification via Genome-wide siRNA Screen;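 also: robust z of the log signal after scaling to non-targeting control siRNA wells of the plate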
Settings: RAW264.7 macrophages, IL-1a HTRF, actives lie on both sides, screened at 100 nM (by protocol), cells primed 5 h with Pam3CSK4 first
In short: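 RAW264.7 mouse macrophages reverse-transfected with single siRNAs (100 nM final) for 48h, primed with Pam3CSK4 for 5 hours, then transfected with LipidA for 24 hour. Supernatant IL-1a read by HTRF; values normalized to negative-control median, log-transformed robust z-scores.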

Row | Sequence | z-score
1 | GGAUGUAACAUUUCUUCAATT against Rmi1 | 0.567 (inactive)
2 | GCCAGUCAUCUUUGUAGUCTT against Olfr411 | -0.777 (inactive)
3 | GCGUGUUGUGAUGUCACCUTT against Cisd1 | -0.0193 (inactive)
4 | GGCCAUUUGUUAGGACCUGTT against Prmt6 | 0.205 (inactive)
5 | GGCUGAAGCGCAAGAGGAATT against Wdr46 | 2.68 (active)
6 | GGAUUCUCCUUUACCUUUGTT against B930095G15Rik | 0.0151 (inactive)
7 | GGUCACAGUUGGCAAAGAUTT against Myh11 | -0.521 (inactive)
8 | GCCGUUCACCAUGAAAUGGTT against Prkci | -0.898 (inactive)
9 | CCCAACUGACAUCUUCCUATT against Gzmb | 2.86 (active)
10 | GGUGCUAAAGUCAAAAAACTT against Fras1 | 0.218 (inactive)
11 | GGAUAUCCAAGUAAGGUGUTT against Mrpl9 | -0.504 (inactive)
12 | GGAAUGAAAAACCUACAUGTT against Cxcl13 | 0.453 (inactive)
13 | CGAACACUCGUUAAAGAAATT against Krt23 | 0.247 (inactive)
14 | GGAAACCAUCUUUGAACUUTT against Specc1l | 0.54 (inactive)
15 | GGACUUGUCCGCUCAUUGGTT against Usp54 | -1.13 (inactive)
16 | GAUAUGUGUACACUUCUGCTT against Vmn1r218 | -2.08 (active)
17 | GCUUCAUAUAGACAAAGCCTT against Epo | -0.625 (inactive)
18 | CGUAGAUGUCCUAGAAUUGTT against Rundc1 | 1.37 (inactive)
19 | GGUGUUGGAUUCCAAUCCCTT against Uba5 | -0.462 (inactive)
20 | GGGUAUUAAGCAGGGAUCGTT against 1810009A15Rik | 1.11 (inactive)
21 | GCCAAUUUGAAUGGGAUGUTT against Magohb | -2.25 (active)
22 | CCACUAUGCUUCUUGGAAUTT against Serpini2 | -0.73 (inactive)

Row | Sequence | z-score
23 | GCUAAGGACUCAGCAAAACTT against Coq5 | 0.733 (inactive)
24 | GGUGAUCUAGAAACAACCCTT against Tmco5 | 0.243 (inactive)
25 | GGGACUAUAAGGAACCAGGTT against Fmo3 | -0.35 (inactive)
26 | GGAGGUUGCUACAUGGUUATT against Amz1 | -0.644 (inactive)
27 | GGGCUGAUGUGGGCUAAAUTT against Tmem38a | 2.47 (active)
28 | CCCUUACAUCCAUCAACUATT against Dcbld2 | -1.04 (inactive)
29 | GGAGUUUGUAGCUGACAUCTT against Dcaf15 | -1.02 (inactive)
30 | GCCGGUGACUUUCUAAUUUTT against Yrdc | -1.32 (inactive)
31 | GGAUUGAGUCCUAUGAAGGTT against Stard3nl | -1.09 (inactive)
32 | GGAGAUCAAAGAAUCUUGGTT against Arhgap45 | -4.45 (active)
33 | GGACAUUGUCAAUAUGCUCTT against Pygm | 0.633 (inactive)
34 | CCAUCAAAGUCAUCGACGGTT against Birc6 | -0.427 (inactive)
35 | GGCCCAUCCCACAAUGAUATT against Atg9b | -0.998 (inactive)
36 | GCGAGAUUCUUGCUUACUCTT against Slc66a2 | -0.472 (inactive)
37 | GAUGCGGCUCCUUGGAAUUTT against Slc51b | 2.38 (active)
38 | GGACAAUCCAUAAGUUAAATT against Scai | 0.22 (inactive)
39 | GCAAGGUAUUCCAUGCUCATT against Psg27 | -0.616 (inactive)
40 | GCUUCGGCCUCAGUAUUCATT against Pigb | 0.0355 (inactive)
41 | GGAAAAACUACUCAAGGAGTT against Evi5l | -0.0731 (inactive)
42 | GGACUAGUGUGAAAAAGGATT against Nsd1 | -2.87 (active)
43 | GGGUUAGAGUAAGGUAUUATT against Tsn | -0.879 (inactive)
44 | GGUAAAUCAAAUCACUGCCTT against Slamf1 | 0.316 (inactive)

Row | Sequence | z-score
45 | GCAACUGUUCUACGUCUGATT against Tmprss2 | 1.63 (inactive)
46 | CGUUUCAACAAGCUCGUGUTT against Rbmxl2 | 1.02 (inactive)
47 | GGUACAGACCUUUGAAAUATT against Apobec2 | -0.125 (inactive)
48 | GGAGCACUUGUGGAUCAAUTT against Efhd1 | 1.03 (inactive)
49 | GGCUAAAGAAUAAAGAUCCTT against Cadm2 | 1.66 (inactive)
50 | GGCUCUUGCUUUAGUAUUCTT against Ly9 | 0.99 (inactive)
51 | GGAGUGACUCCUACAAAAUTT against Ms4a4b | -2.01 (active)
52 | GGUACUGGACCAAAUUGCUTT against Ppp1r15b | 2.26 (active)
53 | GGACUGUGAACAACUUUCGTT against Tcim | -1.07 (inactive)
54 | GGGCAUCAAGUGUAAAAAATT against Med7 | -0.384 (inactive)
55 | GGAGAUCAUCCACUUCCAGTT against Dbh | 2.06 (active)
56 | UACAUUAGUAGAAUGGAGGTT against Mageb3 | -0.598 (inactive)
57 | CGGCCGUCAGCUUCUUUUATT against Olfr283 | -0.204 (inactive)
58 | GGGACAAGGACUUUAAAAATT against Scamp2 | 0.566 (inactive)
59 | CCAUAAGCGAAAUGCCUUCTT against Areg | 0.201 (inactive)
60 | GGCCUUUUGGCUUUGAUCUTT against Hoxb1 | -1.86 (inactive)
61 | GGAAAUCCUGGGACAGAACTT against Htatip2 | -2.42 (active)
62 | GGAAGGACUGUCAAAUGGCTT against Med11 | -0.171 (inactive)
63 | GGAAAAAGCCUAACUAUGATT against Ccnl1 | -0.7 (inactive)
64 | GGAGGACUAGGAGUGAUUGTT against Fggy | -0.363 (inactive)
65 | GGAACCUCUUGGACAAAGATT against Cpne5 | 2.17 (active)
66 | GGUGAUGUCAAGAGUUUUCTT against Hacd2 | 3.56 (active)

Row | Sequence | z-score
67 | GGACAAAUUGUAUGGCGAATT against Hecw2 | -0.402 (inactive)
68 | CGUUGAACUAGCAGUGGACTT against Arel1 | 0.304 (inactive)
69 | GGAAACAAAGUCAAUGUGGTT against Cnn1 | -0.522 (inactive)
70 | CGCGGAGUUUCGAAGUGUCTT against Drd4 | 3.64 (active)
71 | GCACCAAUACAUUUGGACCTT against Nabp1 | 1.74 (inactive)
72 | GGCGAUGUGAAAAUCUUAATT against Xpnpep2 | 3.65 (active)
73 | GGGCUUGUAUCUACCAUGGTT against Strbp | 2.18 (active)
74 | GGUUUGCUACACUUCAGAATT against Xpr1 | 0.101 (inactive)
75 | GGGUUUUCUUGUGUGAAAATT against Pomp | -2.93 (active)
76 | GCGGAACAUCUUAGCUUAATT against Perm1 | -0.111 (inactive)
77 | GCUGUUUUGGUAGAUUUUGTT against Map3k8 | 0.0466 (inactive)
78 | GGACAAUUAACGAUCCCACTT against Pdxp | -2.58 (active)
79 | GGCUAUGCUUUUGUCCAGUTT against Raly | -0.392 (inactive)
80 | GCCCAAGGUGAUCAUUAUUTT against Casp1 | -0.15 (inactive)
81 | GGAAGAAGCUGAGGAAAGCTT against Spata1 | 0.15 (inactive)
82 | GGAGACUGUCAUGGCUGUGTT against Olfr397 | -1.84 (inactive)
83 | CCGUUUACUUCGUCCAAGUTT against Crlf1 | -0.134 (inactive)
84 | CCGUUUCUAUCGAGUGAAATT against Celf2 | 0.581 (inactive)
85 | GGCCUGUGGUUAUGCUGUGTT against Cyp2b10 | -0.716 (inactive)
86 | CCCAGCUCUGUUUAAUGAUTT against Klf8 | -0.449 (inactive)
87 | GGAUCCCAGUUCUGGGUAATT against Dok1 | -0.0628 (inactive)
88 | GGAGAAGCUGCUGGCAGAATT against Trub1 | -1.15 (inactive)

Row | Sequence | z-score
89 | GCAGUUUUAACUGGCCAUATT against Nr2f2 | 1.7 (inactive)
90 | GGAAGAUGAGAAAAUUCCATT against Ccni | -0.44 (inactive)
91 | GGACUCUGAUCUGGAGUAGTT against Slc51a | -0.397 (inactive)
92 | GGAGAAAUUCGACUGAAAATT against Pcdhb13 | 3.47 (active)
93 | GGCCAUGAGGAAAACAAGATT against Coro7 | -1.01 (inactive)
94 | GCAAUGCAUGAAGACUCGUTT against Ecsit | 0.835 (inactive)
95 | GGGAGAAUCGAACUAUAAATT against Raver1 | -0.477 (inactive)
96 | CGUAGUACCCAUGAAUUACTT against Adora2a | 4.87 (active)
97 | GGUUGAUAAAGGAGCCAUCTT against Mcts1 | 1.02 (inactive)
98 | CCCUCACAACUUGAAGGACTT against Ccnk | -0.882 (inactive)
99 | GCAUUUCCUUAACACUCCCTT against Msmb | -0.614 (inactive)
100 | CCCUCAAAGACCUGUACAUTT against Gm266 | 2.78 (active)
101 | GGAUGUUCUACUGCUACACTT against Dtwd1 | -0.706 (inactive)
102 | CGGUAUAUAGAUCACUUCUTT against Olfr56 | 0.276 (inactive)
103 | GCAACACCUUAUGUUUCAUTT against Cab39 | 1.68 (inactive)
104 | GGACUAUGUCUUUGACAAATT against Cdyl2 | -0.133 (inactive)
105 | GGACGAGGAGUACGAGCAATT against Nfkbia | 2.6 (active)
106 | GGAUCAGUGCCUUUGGCUATT against Rhoc | -1.75 (inactive)
107 | GGAAACCUUUUACCUUUAATT against Padi1 | -0.874 (inactive)
108 | GGUCUCAGACAAAGAUGAATT against Trmt10c | -0.239 (inactive)
